According to PubChem BioAssay (NCI):
About 79,000 compounds went through this panel and 15% of them were active in at least one assay; those are over-represented in the sample as a whole. Calls of active or inactive are those of the source. Rule as the data show it: active = growth inhibition above about 70%; inactive = the rest.

Legend:
[1] = NCI Yeast Anticancer Drug Screen. Data for the rad52 strain (AID 147);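 also: 0% = growth of vehicle-treated control cultures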; conditions: S. cerevisiae rad52 mutant growth inhibition, hits give high values
Summary of the method: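 Growth of repair-deficient yeast cells was compared between compound-treated and vehicle-treated cultures to give percent inhibition.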

[2] = NCI Yeast Anticancer Drug Screen. Data for the wt1 strain (AID 149);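 also: 0% = growth of vehicle-treated wt1 cultures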; conditions: S. cerevisiae wt1 strain (SPY 50644) growth inhibition, hits give high values
Summary of the method: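 Readout: yeast growth inhibition, normalised to vehicle controls, in the wt1 strain exposed to test compounds.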

[3] = NCI Yeast Anticancer Drug Screen. Data for the rad50EPP+ strain (AID 151);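 also: 0% = growth of vehicle-treated control cultures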; conditions: S. cerevisiae rad50 mutant strain, hits give high values
Summary of the method: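 Measured: growth inhibition of rad50EPP+ yeast. Reference: vehicle-treated controls. Screen uses strains with defined genetic alterations in DNA damage repair or cell cycle control.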

[4] = NCI Yeast Anticancer Drug Screen. Data for the mgt1 strain (AID 153); conditions: S. cerevisiae mgt1 mutant growth inhibition, hits give high values
Summary of the method: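 Compounds were applied to mgt1 mutant yeast, and growth was then compared against vehicle-treated control cultures to give percent inhibition.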

[5] = NCI Yeast Anticancer Drug Screen. Data for the rad50 strain (AID 155);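 also: 0% = growth of vehicle-only cultures of the same strain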; conditions: S. cerevisiae rad50 strain growth inhibition, hits give high values
Summary of the method: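 Compounds were tested on a yeast strain with an engineered DNA damage repair alteration; the reported value is growth inhibition normalised to vehicle treatment.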

[6] = NCI Yeast Anticancer Drug Screen. Data for the mec2-1 strain (AID 157); conditions: S. cerevisiae mec2-1 strain, hits give high values
Summary of the method: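 Compounds were applied to mec2-1 yeast cells. Their growth was then compared with that of vehicle-treated cultures to give growth inhibition.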

[7] = NCI Yeast Anticancer Drug Screen. Data for the rad14 strain (AID 159);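 also: 0% = growth of vehicle-treated control cultures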; conditions: S. cerevisiae rad14 strain growth inhibition, hits give high values
Summary of the method: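 Compound-treated yeast with a defined DNA-repair lesion; growth inhibition normalised to vehicle-treated cultures.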

[8] = NCI Yeast Anticancer Drug Screen. Data for the sgs1 mgt1 strain (AID 161);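 also: 0% = growth of cultures given vehicle only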; conditions: S. cerevisiae sgs1 mgt1 strain, hits give high values
Summary of the method: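 This yeast growth screen uses a strain with defined DNA-repair lesions; compound-treated growth is compared with vehicle-treated growth.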

[9] = NCI Yeast Anticancer Drug Screen. Data for the CLN2oe strain (AID 163);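 also: 0% = growth of vehicle-only control cultures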; conditions: S. cerevisiae CLN2oe strain, hits give high values
Summary of the method: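 Cells of an engineered yeast line with disturbed cell-cycle regulation are treated with compound. Inhibition of growth is then calculated relative to the vehicle-treated reference.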

[10] = NCI Yeast Anticancer Drug Screen. Data for the cln2 rad14 strain (AID 165);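 also: 0% = growth equal to vehicle treated cultures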; conditions: S. cerevisiae cln2 rad14 strain, hits give high values
Summary of the method: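 Strain: cln2 rad14 yeast, altered in cell cycle control and DNA damage repair. Read-out: growth inhibition vs vehicle.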

[11] = NCI Yeast Anticancer Drug Screen. Data for the bub3 strain (AID 167); conditions: S. cerevisiae bub3 mutant strain, hits give high values
Summary of the method: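 Growth of a checkpoint-deficient yeast mutant is measured after compound exposure. Values represent inhibition relative to vehicle.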

[12] = NCI Yeast Anticancer Drug Screen. Data for the wt2 strain (AID 169);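 also: 0% = growth of vehicle-treated yeast cultures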; conditions: S. cerevisiae wt2 strain growth inhibition, hits give high values
Summary of the method: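 Growth of compound-treated yeast is measured and expressed as inhibition relative to vehicle-only controls.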

[13] = NCI Yeast Anticancer Drug Screen. Data for the mlh1 strain (AID 171);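 also: 0% = growth of vehicle-treated control cultures of the same strain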; conditions: S. cerevisiae mlh1 strain growth inhibition, hits give high values
Summary of the method: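 Test agents were incubated with yeast bearing a defined DNA damage repair or cell cycle control alteration; values are growth inhibition normalised to vehicle-treated cultures.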

[14] = NCI Yeast Anticancer Drug Screen. Data for the sgs1 strain (AID 173);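 also: 0% = growth of vehicle-only control cultures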; conditions: S. cerevisiae sgs1 mutant, hits give high values
Summary of the method: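 Strain with an altered DNA repair or cell cycle pathway exposed to compound. Growth then measured. Value = inhibition versus vehicle control.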

[15] = NCI Yeast Anticancer Drug Screen. Data for the mlh1 rad18 strain (AID 175); conditions: S. cerevisiae mlh1 rad18 strain growth inhibition, hits give high values
Summary of the method: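 A repair-deficient yeast strain is exposed to test compound, and growth is scored relative to vehicle-treated controls.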

[16] = NCI Yeast Anticancer Drug Screen. Data for the rad18 strain (AID 177); conditions: S. cerevisiae rad18 mutant growth inhibition, hits give high values
Summary of the method: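 DNA-repair-defective yeast; compound treatment; growth inhibition scored against vehicle.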

[17] = at 5.0 µM (retest, dose inferred, filed as 0.5)
[18] = at 50.0 µM (retest, dose inferred, filed as 5.0)

Measured: growth inhibition

CN1Cc2ccccc2/C=C\c2ccccc21
inactive: [1]; at 1.2 µM -3% | [1]; at 3.7 µM -4% | [1]; at 11.0 µM -1% | [1]; at 33.0 µM 25% | [1]; at 100.0 µM 39% | [2]; at 1.2 µM -3% | [2]; at 3.7 µM -2% | [2]; at 11.0 µM -3% | [2]; at 33.0 µM -4% | [2]; at 100.0 µM 7% | [3]; at 1.2 µM 0% | [3]; at 3.7 µM 9% | [3]; at 11.0 µM 23% | [3]; at 33.0 µM 36% | [4]; at 1.2 µM 0% | [4]; at 3.7 µM -3% | [4]; at 11.0 µM -1% | [4]; at 33.0 µM 7% | [4]; at 100.0 µM 22% | [5]; at 1.2 µM -6% | [5]; at 3.7 µM -10% | [5]; [17] -123% | [5]; at 11.0 µM -1% | [5]; at 33.0 µM 49% | [5]; at 50.0 µM 24.8% | [5]; at 100.0 µM 64% | [6]; at 1.2 µM 1% | [6]; at 3.7 µM 2% | [6]; [17] -47% | [6]; at 11.0 µM 1% | [6]; at 33.0 µM 1% | [6]; [18] 67% | [6]; at 50.0 µM 34.3% | [6]; at 100.0 µM -3% | [7]; at 1.2 µM -3% | [7]; at 3.7 µM -2% | [7]; at 11.0 µM 1% | [7]; at 33.0 µM 14% | [7]; at 100.0 µM 43% | [8]; [17] -57% | [8]; at 50.0 µM -5.4% | [9]; at 1.2 µM 0% | [9]; at 3.7 µM 2% | [9]; at 11.0 µM 3% | [9]; at 33.0 µM 2% | [9]; at 100.0 µM 3% | [10]; [17] -57% | [10]; [18] 18% | [10]; at 50.0 µM -30.4% | [11]; at 1.2 µM -2% | [11]; at 3.7 µM -1% | [11]; [17] -66% | [11]; at 11.0 µM 1% | [11]; at 33.0 µM 12% | [11]; at 50.0 µM -15.8% | [11]; at 100.0 µM 35% | [12]; at 1.2 µM 0% | [12]; at 3.7 µM 1% | [12]; at 11.0 µM 0% | [12]; at 33.0 µM -4% | [12]; at 100.0 µM 25% | [13]; at 1.2 µM 9% | [13]; at 3.7 µM 1% | [13]; at 11.0 µM -1% | [13]; at 33.0 µM -3% | [13]; at 100.0 µM 33% | [14]; at 1.2 µM 2% | [14]; at 3.7 µM 3% | [14]; at 11.0 µM 2% | [14]; at 33.0 µM 23% | [14]; at 100.0 µM 58% | [15]; [17] -109% | [15]; at 50.0 µM 22.6% | [16]; at 1.2 µM 0% | [16]; at 3.7 µM 2% | [16]; at 11.0 µM 15% | [16]; at 33.0 µM 47%
active: [3]; at 100.0 µM 71% | [5]; [18] 92% | [8]; [18] 90% | [11]; [18] 87% | [15]; [18] 89% | [16]; at 100.0 µM 78%

C[CH2][Sn]([CH2]C)([O]C(=O)C(OC(C)=O)c1ccccc1)[O]C(=O)C(OC(C)=O)c1ccccc1 (stereo unspecified)
active: [1]; at 33.0 µM 71% | [1]; at 100.0 µM 92% | [2]; at 100.0 µM 91% | [4]; at 100.0 µM 93% | [5]; at 100.0 µM 91% | [6]; at 100.0 µM 91% | [9]; at 100.0 µM 90% | [11]; at 100.0 µM 88% | [12]; at 100.0 µM 93% | [13]; at 100.0 µM 93% | [14]; at 33.0 µM 78% | [14]; at 100.0 µM 94% | [16]; at 33.0 µM 77% | [16]; at 100.0 µM 92%
inactive: [1]; at 1.2 µM 3% | [1]; at 3.7 µM 3% | [1]; at 11.0 µM 15% | [2]; at 1.2 µM 0% | [2]; at 3.7 µM 0% | [2]; at 11.0 µM 5% | [2]; at 33.0 µM 47% | [3]; at 1.2 µM 0% | [3]; at 3.7 µM 2% | [3]; at 11.0 µM 7% | [3]; at 33.0 µM 9% | [3]; at 100.0 µM 9% | [4]; at 1.2 µM 0% | [4]; at 3.7 µM 0% | [4]; at 11.0 µM 4% | [4]; at 33.0 µM 49% | [5]; at 1.2 µM -4% | [5]; at 3.7 µM 4% | [5]; [17] 13% | [5]; at 11.0 µM -2% | [5]; at 33.0 µM 67% | [5]; [18] 25% | [5]; at 50.0 µM 37.7% | [6]; at 1.2 µM 1% | [6]; at 3.7 µM 5% | [6]; [17] -13% | [6]; at 11.0 µM 14% | [6]; at 33.0 µM 65% | [6]; [18] 6% | [6]; at 50.0 µM 35.1% | [7]; at 1.2 µM -2% | [7]; at 3.7 µM -3% | [7]; at 11.0 µM 2% | [7]; at 33.0 µM 14% | [7]; at 100.0 µM 57% | [8]; [17] 7% | [8]; [18] 10% | [8]; at 50.0 µM 20.5% | [9]; at 1.2 µM -15% | [9]; at 3.7 µM -3% | [9]; at 11.0 µM 4% | [9]; at 33.0 µM 47% | [10]; [17] 8% | [10]; [18] 44% | [10]; at 50.0 µM -23.2% | [11]; at 1.2 µM 1% | [11]; at 3.7 µM 4% | [11]; [17] -13% | [11]; at 11.0 µM 12% | [11]; at 33.0 µM 53% | [11]; [18] 54% | [11]; at 50.0 µM 54.4% | [12]; at 1.2 µM -1% | [12]; at 3.7 µM -2% | [12]; at 11.0 µM 1% | [12]; at 33.0 µM 57% | [13]; at 1.2 µM 1% | [13]; at 3.7 µM 0% | [13]; at 11.0 µM 4% | [13]; at 33.0 µM 47% | [14]; at 1.2 µM -1% | [14]; at 3.7 µM 4% | [14]; at 11.0 µM 15% | [15]; [17] 2% | [15]; [18] 10% | [15]; at 50.0 µM 18.4% | [16]; at 1.2 µM 4% | [16]; at 3.7 µM 16% | [16]; at 11.0 µM 37%
